# Compound activity as filed in PubChem BioAssay.
# MITF inh: blocks human microphthalmia-associated transcription factor. O75030. AlphaScreen MITF homodimerization, bead proximity signal. inhibition, % at 2.6 µM. hit rate 0.91% among 650,000. AID 1259374; in the data active = inhibition above about 50%
# TEAD-YAP inh: TEAD-YAP interaction inhibition. inhibition, % at 9.12 µM. HEK-TIYL cells, TEAD-Gal4/YAP UAS-luciferase luminescence. hit rate 1.4% among 640,000. AID 1259422; in the data active = inhibition above about 32%
# GPR151 activ: human GPR151 activation | Q8TDV0 | PathHunter beta-arrestin GPR151 cells, luminescence | activation, % at 11.2 µM | hit rate 1% among 650,000 | AID 1508602; in the data active = activation above about 4.9%
# FBW7 act: human FBW7 E3 ligase activation, primary screen | Q969H0 | AlphaScreen FBW7–phospho-cyclin E peptide binding, activator screen | normalized activity (activation), % at 26.1 µM | hit rate 0.13% among 650,000; in the data active = normalized activity above about 1.9%;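 also: purified mutant Fbw7 with reduced substrate affinity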
# Target sequence (Q969H0 whole entry, looked up): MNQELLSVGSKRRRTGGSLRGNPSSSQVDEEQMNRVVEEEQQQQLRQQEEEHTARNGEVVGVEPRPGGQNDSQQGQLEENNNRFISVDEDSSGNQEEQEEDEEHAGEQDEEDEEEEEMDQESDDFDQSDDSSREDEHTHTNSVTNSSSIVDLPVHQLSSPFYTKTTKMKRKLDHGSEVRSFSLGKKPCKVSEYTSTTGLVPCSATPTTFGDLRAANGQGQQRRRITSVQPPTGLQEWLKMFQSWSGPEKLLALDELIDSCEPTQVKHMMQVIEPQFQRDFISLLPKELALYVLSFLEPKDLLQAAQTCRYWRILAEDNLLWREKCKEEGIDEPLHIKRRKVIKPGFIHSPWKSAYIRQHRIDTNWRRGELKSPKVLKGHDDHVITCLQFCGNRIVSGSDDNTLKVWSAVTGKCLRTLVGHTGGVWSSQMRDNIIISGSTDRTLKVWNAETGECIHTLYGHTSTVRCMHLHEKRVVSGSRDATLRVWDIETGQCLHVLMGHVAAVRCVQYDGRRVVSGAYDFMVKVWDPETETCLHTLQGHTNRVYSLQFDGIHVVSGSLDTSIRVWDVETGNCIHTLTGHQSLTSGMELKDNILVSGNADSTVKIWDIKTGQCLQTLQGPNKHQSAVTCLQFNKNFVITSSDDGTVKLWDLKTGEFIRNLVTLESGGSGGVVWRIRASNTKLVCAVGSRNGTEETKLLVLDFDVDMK
# GPR151 confirm: confirmation of human GPR151 activators; AID 1508609; activation, % at 11.2 µM; shares compounds with GPR151 activ; GPR151 PathHunter beta-arrestin cells, luminescence, 90 min; % of EA-reagent control over plate median; 6,700 tested, under 10 active;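 active = mean percent activation across replicates above the confirmation screen cutoff of 4.91%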
# GPR119 counter: GPR119 activation, counter-screen for GPR151 activators | shares compounds with GPR151 activ | activation, % at 11.2 µM | GPR119 PathHunter beta-arrestin cells, luminescence, 90 min; 0 = compound-well median, 100 = enzyme-acceptor control | hit rate 0.3% among 6,700;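 active = mean percent activation in the counterscreen above 29.09%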;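 also: counterscreen on off-target GPR119 to flag nonselective hits from the GPR151 activator screen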
# Hits are given with their value; n = inactive; x = not tested or not shown; ! = not active in a repeat. An excerpt weighted towards active compounds, which were near 3.4% of everything screened.
SMILES,MITF inh,TEAD-YAP inh,GPR151 activ,FBW7 act,GPR151 confirm,GPR119 counter
COc1ccc2oc(=O)c(N(C)S(=O)(=O)c3ccc(C)cc3)cc2c1,n,n,5.1,n,n,n
COc1ccc(-c2nc(NC3CCN(Cc4ccccc4)CC3)c3ncn(C4CCCCC4)c3n2)cc1,n,n,5.8,n,n,n
CCOc1ccc(C(=O)NC(=S)Nc2ccccc2C(=O)OC)cc1,n,n,6.8,n,n,n
COc1cccc(NC(=O)C2CCCN2S(=O)(=O)c2cccc3cccnc23)c1 (configuration not stated),n,n,7.3,n,n,n
Cc1nnc(SCC(=O)Nc2nc(-c3ccc(Cl)cc3)ns2)s1,n,n,5.2,n,n,n
CCCCCC1C/C(=N/OC(C)=O)C=C(C)C1C(=O)OC (configuration not stated),n,n,7.3,n,n,n
CN(C)c1ccc(NC(=O)CSc2nc3ccccc3c(=O)n2CC2COc3ccccc3O2)cc1 (configuration not stated),n,n,n,n,x,x
Cn1nc([N+](=O)[O-])c2c(-c3nc4ccccc4n3C)c(N)n(CCc3ccccc3)c2c1=O,n,n,6.0,n,n,n
CCCCOc1ccccc1NC(=O)/C=C/c1ccc(-c2ccccc2)cc1,n,n,5.3,n,n,n
CC1=C(C(=O)OCc2ccccc2)Sc2ccc(C(F)(F)F)cc2N1,n,n,n,n,x,x
O=C(C1CC1)N1CCC(Oc2nc3c(Cl)cccc3s2)CC1,n,n,n,n,x,x
O=C(NCc1ccccc1Cl)c1c(O)c2ccccc2[nH]c1=O,n,n,5.0,n,n,n
CCC(=O)NNC(=O)CSc1nc2cc3c(cc2cc1CC)OCCO3,n,n,n,n,x,x
O=C(NCCN1CCCCC1)/C(=C/c1ccco1)NC(=O)c1ccccc1,n,n,n,n,x,x
O=C(NCC1CCCO1)c1nc(-c2ccc(Cl)cc2)n2c1CCCCC2 (configuration not stated),n,n,n,n,x,x
CC(=O)Nc1ccc2nc(NC(=O)c3ccc(Cl)cc3Cl)sc2c1,n,n,n,n,x,x
Cc1ccccc1Nc1nc2nonc2nc1N/N=C/c1ccc(F)cc1,n,n,n,n,x,x
COc1ccc(-c2c[n+](CC(=O)OC3CC(C)CCC3C(C)C)c3n2CCCCC3)cc1 (configuration not stated),n,86,5.3,n,n,n
Cc1ccc(OCCCN2CCN(C)CC2)c(C(C)(C)C)c1,n,n,n,n,x,x
COc1cc(CN(C2=NS(=O)(=O)c3ccccc32)c2ccc(Cl)cc2)ccc1O,n,n,n,n,x,x
CCOC(=O)C1CCCN(S(=O)(=O)c2cn(C)nc2C)C1 (configuration not stated),n,n,n,n,x,x
COC(=O)c1c(NC(=O)c2ccco2)sc(C(=O)Nc2cccc(C)c2)c1C,n,n,6.4,n,n,n
O=C(CC(NCc1ccccc1)C(=O)O)Nc1cc(Cl)ccc1Cl (configuration not stated),n,n,7.2,n,n,n
COc1cc(Nc2nc(SCc3ccc(F)cc3)nc3ccccc23)cc(OC)c1,n,n,5.0,n,n,n
O=c1c(-c2ccc(Cl)cc2Cl)coc2cc(O)ccc12,n,n,n,n,x,x
SMILES,MITF inh,TEAD-YAP inh,GPR151 activ,FBW7 act,GPR151 confirm,GPR119 counter
COc1ccc(/C(C)=N/NC(=O)c2ccccc2Br)cc1,n,n,5.7,n,n,n
O=C(NCC(c1ccco1)S(=O)(=O)c1cccs1)c1cccc([N+](=O)[O-])c1 (configuration not stated),n,n,n,n,x,x
Cc1ccc(CNC(=O)CSc2nc(NC3CCCCC3)c3ccccc3n2)cc1,n,n,n,n,x,x
CCOC(=O)c1ccc(NC(=S)Nc2ccsc2C(=O)OC)cc1,n,n,5.7,n,n,n
O=C1/C(=C\c2ccc(-c3ccc(Cl)cc3)o2)Sc2ccccc21,n,n,8.4,n,n,n
O=C(CCN1CCOCC1)Nc1ccc(OCc2ccccc2)cc1,n,n,n,n,x,x
Cc1cc(Nc2ccccc2C)n2cnnc2n1,n,n,n,n,x,x
NC(=O)c1c(NC(=O)Nc2ccc(Cl)cc2)sc2c1CCCC2,n,n,n,n,x,x
O=C(NCc1ccncc1)c1ccc(OC2CCN(C3CCSC3)CC2)cc1 (configuration not stated),n,n,9.7,n,n,n
COc1ccc(CN2CCNC(=O)C2CC(=O)NCCOC(C)C)cc1OC (configuration not stated),n,n,n,n,x,x
C=CCN1C(=O)/C(=C\c2cc(C)n(-c3ccccc3)c2C)C(C(=O)OC)=C1C,n,n,n,n,x,x
Cc1sc2nc(C3CC3)nc(SCC(N)=O)c2c1C,n,n,6.8,n,n,n
COc1cccc(CN2CCN(S(=O)(=O)c3cccc([N+](=O)[O-])c3)CC2)c1,n,n,n,n,x,x
CC(C)(C)c1nn2cnnc2n(/N=C/c2ccccc2O)c1=O,n,n,5.9,n,n,n
O=C(CSc1ccc(Br)cc1)Nc1ccc([N+](=O)[O-])cc1,n,n,6.4,n,n,n
CC1(C)CC(=O)C2=C(C1)N(c1ccc(Cl)cc1)C(N)=C(C#N)C2c1ccc2c(c1)OCO2 (configuration not stated),n,n,14,n,n,n
COc1ccc(-c2noc(Nc3ccc(Cl)cc3)n2)cc1,n,n,8.2,n,n,n
O=C(COC(=O)c1ccc2ccccc2n1)c1ccccc1,n,n,n,n,x,x
CCOC(=O)c1ccc(NC(=O)CN2C(=O)C3C4C=CC(C5CC45)C3C2=O)cc1 (configuration not stated),n,n,7.0,n,n,n
COc1cccc(C(=O)N2CCN(Cc3cccc4ccccc34)CC2)c1,n,n,n,n,x,x
CCc1ccc(C(=O)N[C@H]2C[C@H]3C(=O)N[C@@H](Cc4ccccc4)C(=O)N3C2)cc1,n,n,n,n,x,x
CC1CCCCC1NC(=O)Cn1nc(-c2ccc(Cl)cc2)ccc1=O (configuration not stated),n,n,5.6,n,n,n
COCCNC(=O)c1ccc2c(c1)nc(C)n2-c1cc(Cl)ccc1OC,n,n,n,n,x,x
C[C@]1(Cn2ccnn2)[C@H](C(=O)O)N2C(=O)C[C@H]2S1(=O)=O,n,n,10.1!,n,n,n
COc1ccc(S(=O)(=O)N2CCCCC2C(=O)O)cc1OC (configuration not stated),n,n,n,n,x,x
